Source: PubChem BioAssay
The sample as a whole holds a higher share of hits than the screen did.
Methyltransferases = Primary Screen for Target Class Profiling of Small Molecule Inhibitors of Methyltransferases | calls only at 40 µM | hit rate 3.9% among 25,000 | purified enzyme, MTase-Glo SAH luminescence; hits give low values | AID 1745853, 2022; call rule not given here
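Each enzyme was assayed with SAM and its substrate. SAH formation detected by MTase-Glo luminescence; single-point 40 uM screen[…].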
An asterisk follows results filed as active; i = inactive; + = active, no number. On the % scale 0 is the no-effect control and ±100 the full control effect.

SMILES	Methyltransferases
Cc1ccc(NC(=O)c2sc(=S)n3c2[nH]c(=O)c2cc(Cl)ccc23)c(C)c1	i
COc1ccccc1CNC(=O)c1cc2n(n1)CC(C)(C(=O)NCc1ccccc1)N(C)C2=O (stereo not drawn)	i
CC(CCc1ccccc1)N1C(=O)c2cc3occc3n2CC1(C)C(=O)NC1CCCCCCC1 (stereo not drawn)	i
CCCC1c2cccn2CCN1C(=O)Nc1ccc(F)c(Cl)c1 (stereo not drawn)	i
CC(C)(O)C1CC=C(C(=O)OC[C@H]2O[C@@H](OC(=O)C3=CCC(C(C)(C)O)CC3)[C@H](O)[C@@H](O)[C@@H]2O)CC1 (stereo partly drawn)	+
COC(=O)c1cc2n(n1)CC(C)(C(=O)NC1CCCCCC1)N(c1ccc(C)c(Cl)c1)C2=O (stereo not drawn)	i
CCOc1ccccc1CN1C(=O)c2ccc(-c3ccco3)n2CC1(C)C(=O)NC1CCCC1 (stereo not drawn)	i
Cc1cccc(-c2n[nH]n3c2nc(=O)c2ccc(C(=O)NCc4ccc5c(c4)OCO5)cc23)c1	i
COc1ccc2c(c1)c(NC(C)=O)c1n2CC(C)(C(=O)NC2CCCCCC2)N(CCN(C)C)C1=O (stereo not drawn)	i
Cc1ccc(CCNC(=O)Cn2c(=O)oc3cc(S(=O)(=O)NC4CCCC4)ccc32)cc1	i
Cc1cnc(C2CCOCC2)n1C1CCCN(S(=O)(=O)c2ccccc2)C1 (stereo not drawn)	i
Cc1c(Cl)cccc1N1C(=O)c2cc3sccc3n2CC1(C)C(=O)NC1CCCC(C)C1C (stereo not drawn)	i
COc1ccccc1Oc1ncccc1CNCc1c(F)cccc1Cl	i
Cc1sc2c(c1C)C(c1ccc(Cl)cc1)=N[C@H](CC(=O)NCCCCNC(=O)COc1cccc3c1C(=O)N([C@H]1CCC(=O)NC1=O)C3=O)c1nnc(C)n1-2	+
CCc1ccc(NC(=O)c2sc(=S)n3c2[nH]c(=O)c2cc(Cl)ccc23)cc1	i
CC(=O)c1c(C)cc(O[C@@H]2O[C@H](CO)[C@@H](O)[C@H](O)[C@H]2O)cc1O	i
Cc1ccc(S(=O)(=O)c2nnn3c2nc(N2CCC(N4CCCCC4)CC2)c2ccccc23)cc1C	+
O=C(NCCc1ccccc1)Nc1cccn2ncnc12	i
CC(C)c1c2cc(-c3ccnc(NC4CCC(NC5CCOCC5)CC4)n3)ccc2nn1C (stereo not drawn)	+
C=Cc1ccc(CSc2nnc3n(CCC)c(=O)c4ccccc4n23)cc1	i
O=C(O)c1ccc2c(c1)nc(Nc1cccc(Cl)c1)c1ccncc12	+
OCC1(CC2CC2)CCCN(Cc2ccc(C(F)(F)F)nc2)C1 (stereo not drawn)	i
C=CCn1c(=O)c2ccc(C(=O)NC(C)C)cc2n2c(=O)n(CC(=O)Nc3ccccc3F)nc12	i
CC(C)c1nc(-c2ccc(NC(=O)Nc3cccc(C(F)(F)F)c3)c3ccccc23)c2c(N)nccn12	+
CCOC(=O)c1cc(Nc2ccccc2)c2cc(Cl)ccc2n1	i
SMILES	Methyltransferases
C[n+]1cc2c3c(ccc2c2ccc4cc5c(cc4c21)OCO5)OCO3	+
O=[N+]([O-])c1cccc2c(Br)[nH]nc12	+
O=C(CCc1nnc2n(Cc3ccc(Cl)cc3)c(=O)c3ccccc3n12)N1CCN(C2CCCCC2)CC1	i
C=Cc1ccc(Cn2nc3n(CCC)c(=O)c4ccc(Cl)cc4n3c2=O)cc1	i
O=C(O)Cc1c(-c2ccccc2)c2cc(Cl)ccc2[nH]c1=O	i
COc1ccccc1CNC(=O)C1(C)Cn2c(cc3ccccc32)C(=O)N1CCC1=CCCCC1 (stereo not drawn)	i
COc1ccc(CN2C(=O)c3cc(-c4ccccc4)nn3CC2(C)C(=O)NCc2ccccc2)cc1OC (stereo not drawn)	i
CCCSCCCN1C(=O)c2cc3occc3n2CC1(C)C(=O)NC1CCC(C)CC1 (stereo not drawn)	i
COc1cc(C(=O)O)ccc1NC(=O)[C@@H]1N[C@@H](CC(C)(C)C)[C@](C#N)(c2ccc(Cl)cc2F)[C@H]1c1cccc(Cl)c1F	+
CCN(CC)c1ccc2c(O)c(C=Nc3ccc(CC(=O)O)c(-c4c5c(nc6ccccc46)CCC(C(=O)NN)C5)c3)c(=O)oc2c1 (stereo not drawn)	+
COc1ccc2cc3n(c2c1)CC(C)(C(=O)NC1CCCCCC1)N(CCCN1CC(C)CC(C)C1)C3=O (stereo not drawn)	i
Cc1ccc(C(=O)Cn2nc3n(C(C)C)c(=O)c4ccc(C(=O)NC(C)C)cc4n3c2=O)c(C)c1	i
COc1ccc(-c2cc3n(n2)CC(C)(C(=O)NCc2ccccc2OC)N(c2ccc(Cl)cc2C)C3=O)cc1 (stereo not drawn)	i
Fc1ccccc1CN1CCC[C@H]1c1nc(-c2ccnc(N3CCOCC3)c2)no1	i
CCc1ccc(CN2C(=O)c3cc(-c4ccccc4)nn3CC2(C)C(=O)NCc2ccccc2)cc1 (stereo not drawn)	i
OC[C@H]1O[C@@H](O[C@H]2[C@H](O)[C@@H](CO)O[C@@H](OCc3ccccc3)[C@@H]2O[C@@H]2OC[C@](O)(CO)[C@H]2O)[C@H](O)[C@@H](O)[C@@H]1O	i
CC1CC(C)CN(S(=O)(=O)c2ccc3c(c2)oc(=O)n3CC(=O)NCc2ccco2)C1 (stereo not drawn)	i
CC(=O)OC/C(=C/C(=O)O)CC[C@@H]1C(C=O)=CC[C@@H]2C(C)(C)CCC[C@@]12C	+
Cc1cc(O)c(-c2ccc([C@@H](C)CN(C)C)cc2)c2c1[nH]c(=O)c1sccc12	+
CN(C)CCc1c[nH]c2ccc(C[C@H]3COC(=O)N3)cc12	i
C=CCNC(=O)CCCc1nnc2n3nc(-c4ccccc4)nc3c3ccccc3n12	i
COC(=O)N1CCN(Cc2cccc(NC(=O)Nc3ccc(C)nc3)c2F)CC1	i
COc1ccc(NC(=O)Cn2nc3n(CC(C)C)c(=O)c4ccccc4n3c2=O)cc1OC	i
COc1ccc(OC)c2c1cc1n2CC(C)(C(=O)NC2CCCC2)N(Cc2ccccc2C)C1=O (stereo not drawn)	i
CC(C)CNC(=O)c1ccc2c(=O)n(CC(C)C)c3nn(CC(=O)Nc4ccccc4)c(=O)n3c2c1	i
SMILES	Methyltransferases
CC1(C(=O)NC2CCCC2)Cn2c(cc3ccccc32)C(=O)N1C1CCN(Cc2ccccc2)CC1 (stereo not drawn)	i
COCCOc1cc2ncnc(Cl)c2cc1OCCOC	i
COc1ccc(-c2cc3n(n2)CC(C)(C(=O)NCc2ccccc2)N(Cc2ccc4c(c2)OCO4)C3=O)cc1 (stereo not drawn)	i
CC(C)Oc1ccc(CN2C(=O)c3nc4ccccc4n3CC2(C)C(=O)NC2CCCCCC2)cc1 (stereo not drawn)	i
CCOC(=O)c1cc2n(n1)CC(C)(C(=O)NCc1ccccc1)N(c1ccc(C(C)C)cc1)C2=O (stereo not drawn)	i
COc1ccc(CNC(=O)C2(C)Cn3cnc(C(=O)NCc4ccccc4OC)c3C(=O)N2C2CC2)cc1 (stereo not drawn)	i
Cc1cc2c(cc3n2CC(C)(C(=O)NC2CCCCC2)N(Cc2cccc(F)c2)C3=O)o1 (stereo not drawn)	i
Cc1ccc(C)c(CN2CC(=O)N(Cc3ccccc3)c3ccccc3S2(=O)=O)c1	i
